For assay [1], the target named is Glucocorticoid receptor (Homo sapiens) (UniProt P04150). Description: GR-GFP Redistribution (AID 450;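 active means compounds whose dose series gives a full or clear partial fitted curve of increased nuclear translocation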; further: potency means the concentration at half of the fitted maximal effect). To be noted: U2OS GR-GFP nuclear translocation, laser cytometry, 2 h.
The target is the same in assay [2]. Description: GR-EFC Redistribution (AID 451; calls by dose curve; further: potency means the concentration at half of the fitted maximal effect). As to conditions: CHO-K1 GR-EFC translocation, beta-gal luminescence, 2 h. The procedure, abridged: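 Translocation of GR-ED fusion to nuclear EA restores b-gal, read by luminescence after 1 h room-temperature detection. Engineered CHO-K1 biosensor cells, 1,000/well, exposed 2 h at 37 C to titrations up to 46 uM final.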

Assay [3] has as its target Mitogen-activated protein kinase 10 (Mus musculus) (UniProt Q61831). Description: JNK3 AlphaScreen Assay (AID 530; active means well fitted curve in either direction with a large enough effect, not every such curve was filed as active;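 further: kinase came from lysate of stimulated human HepG2 cells; signal reports phosphorylation of biotinylated GST-cJun 1-79 at Ser73 with 10 µM ATP; on the % scale 0 is the no-effect control and ±100 the full control effect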). As to conditions: JNK3 lysate, c-Jun phosphorylation; series mostly up to 57.1 µM. The procedure, abridged:
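Compound titrations were preincubated 15 minutes at room temperature with substrate, antibody and pre-activated JNK3-containing HepG2 lysate. Reactions were started with 10 uM ATP and stopped with EDTA-containing bead buffer for AlphaScreen detection.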
In general terms: Alpha assays give light when donor and acceptor beads are brought close together.

Assay [4] is described as follows: qHTS Assay for Lipid Storage Modulators (AID 1519; calls by dose curve). To be noted: Drosophila S3 cells, BODIPY lipid droplet/cell ratio, laser cytometry, cells loaded with oleic acid. A digest of the protocol:
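Cells seeded at 5,000 per well were treated with compounds over a concentration series and loaded with oleic acid (400 uM, as added). Lipid droplet fluorescence (488 nm excitation, 500-530 nm channel) was read by laser-scanning cytometry and normalized to 20 uM Triacsin C.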
Background: In qHTS, concentration-response curves come from the screen itself.

For assay [5], the target named is Ubiquitin carboxyl-terminal hydrolase 1 (Homo sapiens) (UniProt O94782). Description: Inhibitors of USP1/UAF1: Pilot qHTS (AID 504865).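 Further: rhodamine fluorescence freed from ubiquitin-rhodamine substrate followed over time; top concentration of the series differs between compounds; on the % scale 0 is the no-effect control and ±100 the full control effect; nearly all actives have a fitted effect of over 35% in size.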 As to conditions: purified USP1/UAF1, Ub-rhodamine cleavage fluorescence; series mostly up to 114 µM. The procedure, abridged: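 Deubiquitinase activity followed as kinetic rhodamine fluorescence release from 150 nM Ub-Rho. 1 nM USP1/UAF1 with compound, after 15 min room-temperature preincubation, in HEPES pH 7.8 buffer containing TCEP, EDTA, BSA and Tween-20.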

Assay [6] has as its target DNA dC->dU-editing enzyme APOBEC-3G (Homo sapiens) (UniProt Q9HC16). Description: qHTS for inhibitors of Vif-A3G interactions: Validation (AID 588379). Further: 0% is about no effect. As to conditions: Vif-A3G protein interaction assay; series mostly up to 46.1 µM. A digest of the protocol: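 HeLa cells stably expressing Vif and A3G-eYFP, 700 cells/well, incubated overnight at 37 deg C, then exposed to compound overnight at 37 deg C. Inhibition of Vif-mediated degradation read as increased yellow fluorescence (Ex 488/Em 500-530) by laser-scanning cytometry.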

Assay [7] has as its system Zika virus NS2B-NS3 protease. Description: Primary screen GU AMC qHTS for Zika virus inhibitors (AID 1347154).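 Further: 0% = no-inhibitor control and -100% = no-enzyme control; nearly all actives have a fitted effect of over 70% in size.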 To be noted: Zika NS2B-NS3 unlinked protease, AMC fluorogenic substrate; series mostly up to 54.1 µM. A digest of the protocol:
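Fluorogenic AMC-substrate cleavage by noncovalent NS2B-NS3 protease complex (25 nM, pH 8.0 Tris buffer with Tween 20) followed for 15 minutes at room temperature (~20% conversion). Percent inhibition from ex340/em450 signal change, fitted by 4-parameter Hill equation.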

Assay [8] can be described thus: Primary qHTS for small molecule stabilizers of the endoplasmic reticulum resident proteome: Secreted ER Calcium Modulated Protein (SERCaMP) assay (AID 1508630). Further: on the % scale 0 is the no-effect control and ±100 the full control effect. To be noted: SH-SY5Y GLuc-SERCaMP (Gaussia luciferase released on ER calcium loss) secretion, thapsigargin, luminescence; series mostly up to 38.4 µM. The procedure, abridged:
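GLuc-SERCaMP-expressing SH-SY5Y cells, pretreated 16 h with compound, are challenged with thapsigargin to empty ER calcium stores; after 4 h, coelenterazine is added directly to the medium and luminescence is imaged.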

The target in assay [9] is Cytochrome P450 1A2 (Homo sapiens) (UniProt P05177). Description: p450-cyp1a2 (AID 410; calls by dose curve;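 further: -100% = full effect of reference inhibitor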). As to conditions: recombinant CYP1A2, luciferin-ME demethylation, luminescence; series mostly up to 57 µM. A digest of the protocol:
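Luminescent readout of luciferin formed from Luciferin-ME by human CYP1A2; data normalized against complete inhibition by 57 uM furafylline. Enzyme 20nM, substrate 100uM at Km, 100mM KPO4 buffer, 60 min reaction at room temperature.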

A short description of assay [10]: NFAT Signaling Pathway (AID 444; active means well fitted curve in either direction with a large enough effect, not every such curve was filed as active;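 further: carbachol stimulus at about its EC50 of 1 µM final; on the % scale 0 is the no-effect control and ±100 the full control effect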). As to conditions: Jurkat NFAT-bla M1, carbachol, beta-lactamase ratio, 5 h. A digest of the protocol: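 Read-out: CCF4 FRET ratio (460 nm/530 nm) after 1 h RT dye loading, used for %activity and AC50 from titration series. Cells: Jurkat NFAT-β-lactamase/M1 line, treated with compound plus 1 uM carbachol for 5 h, 37 °C.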
The nature of assay [11]: Stat Signaling Pathway (AID 446; active means well fitted curve in either direction with a large enough effect, not every such curve was filed as active;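 further: ME-180 cervical cancer cells given 40 pM IL-6 alongside compound; SIE-controlled beta-lactamase reporter measured as 460/530 nm FRET emission ratio; on the % scale 0 is the no-effect control and ±100 the full control effect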). As to conditions: ME-180 (cervical carcinoma) SIE beta-lactamase reporter, IL-6 stimulated, 5 h; series mostly up to 38 µM. The procedure, abridged: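 IL-6/STAT signaling read in ME-180 cells via an SIE beta-lactamase reporter. Stimulus was 40 pM IL-6 (its AC50) for 5 hrs, so both activation and inhibition register.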
The target of assay [12] is 3',5'-cyclic-AMP phosphodiesterase 4B (Homo sapiens) (UniProt Q07343). Description: qHTS Assay for Inhibitors of PDE-IV (AID 607; active means well fitted activation curve with a large enough effect in the main read-out, with a control signal flat, not every such curve was filed as active; further: % of control where 0% means no effect). As to conditions: HEK293 ACTOne CNG channel cells, membrane potential fluorescence; series mostly up to 22.9 µM. The procedure, abridged:
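Live HEK293 cells with a modified cyclic nucleotide-gated (CNG) channel report intracellular cAMP via membrane-potential dye fluorescence (ex 535/em 590 nm). Endogenous PDE-IV was targeted. Compounds were tested at up to 22.9 uM final; RO 20-1724 100 uM served as control.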

For assay [13], the target named is Guanine nucleotide-binding protein G(i) subunit alpha-1 (Homo sapiens) (UniProt P63096). Description: qHTS Assay for Inhibitors of RGS12 GoLoco Motif Activity (Green Fluorophore) (AID 879).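 Further: 0% = labeled peptide with Gαi1 and full inhibition = labeled peptide alone without protein; negative values mean loss of peptide binding seen as reduced polarization.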 To be noted: Galphai1/FITC-RGS12 GoLoco peptide, fluorescence polarization; series mostly up to 57.1 µM. A digest of the protocol:
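Fluorescence polarization assay: 50 nM Gαi1 with 10 nM FITC-labeled RGS12 GoLoco peptide in 10 mM Tris pH 7.5, 150 mM NaCl, 0.1 mM GDP, 0.05% NP40, 10 min at room temperature with compound.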

In assay [14] the target is Pyruvate kinase (Leishmania mexicana) (UniProt Q27686). Description: qHTS Validation Assay for Inhibitors of Leishmania Mexicana Pyruvate Kinase (AID 945).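 Further: 0% = DMSO only neutral control wells.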 To be noted: purified L. mexicana pyruvate kinase, enzyme activity, E451W mutant enzyme; series mostly up to 57.5 µM. A digest of the protocol:
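Mutant LmPYK (E451W), 0.2 nM, plus 0.5 mM PEP and 0.1 mM ADP in 50 mM imidazole pH 7.2 containing 0.01% Tween 20 and 0.05% BSA. Incubated 1 h at room temperature; luminescence via PKLight, normalized to DMSO.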

For assay [15], the target named is Pyruvate kinase PKM (Homo sapiens) (UniProt P14618). Description: qHTS Assay for Activators of Human Muscle Pyruvate Kinase (AID 954; active means well fitted curve in the direction sought with a large enough effect, not every such curve was filed as active;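 further: 0% = uninhibited enzyme and -100% = no enzyme or full thiadiazolimine inhibition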). As to conditions: purified human muscle pyruvate kinase, luciferase-coupled luminescence, 1 h; series mostly up to 57.5 µM. The procedure, abridged:
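Enzyme was run at intermediate activity so both inhibitors and activators could be detected. ATP formed from ADP and PEP by 0.1 nM human PKM2 during a 1 h room-temperature incubation was quantified by coupled luciferase luminescence.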

Assay [16] has as its target Alpha-galactosidase (Coffea arabica) (UniProt Q42656). Description: Counterscreen for Glucocerebrosidase Inhibitors: qHTS Assay for Coffee Bean alpha-Galactosidase at pH 4.5 (AID 957).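 Further: plate controls were enzyme alone for no effect and no enzyme for full effect.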 To be noted: purified coffee bean alpha-galactosidase, fluorogenic substrate; series mostly up to 76.9 µM. A digest of the protocol: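 Coffee bean alpha-galactosidase 2 nM, substrate 4-MU-alpha-Gal 80 uM, pH 4.5 citrate/Tween-20, 20 min RT. Cpd titration 0.7 nM–77 uM. Stop pH 10, fluorescence 365/440 nm; Hill-equation AC50.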
A general note: The purpose of a counterscreen is to sort out artefacts and off-target activity.

Assay [17] addresses Alpha-galactosidase A (Homo sapiens) (UniProt P06280). Description: Counterscreen for Glucocerebrosidase Inhibitors: qHTS Assay for Human alpha-Galactosidase at pH 4.5 (AID 992). Further: 0% is about no effect. As to conditions: purified enzyme, fluorogenic substrate; series mostly up to 76.9 µM. A digest of the protocol:
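Read-out is 4-methylumbelliferone fluorescence (365 nm excitation, 440 nm emission) after a pH 10 NaOH/glycine stop. Reactions held 2 nM enzyme and 80 uM substrate at pH 4.5 for 20 min at room temperature.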

In assay [18] the target is alpha-glucosidase (Oryza sativa, rice) (UniProt Q653V4). Description: Counterscreen for Glucocerebrosidase Inhibitors: qHTS Assay for Rice alpha-Glucosidase at pH 5.0 (AID 997).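 Further: 0% = full activity with enzyme and -100% = basal without enzyme.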 To be noted: rice alpha-glucosidase enzyme activity; series mostly up to 76.9 µM. The procedure, abridged:
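Rice alpha-glucosidase (4 nM final) with 400 uM 4-methylumbelliferyl-alpha-D-glucopyranoside in citrate buffer pH 5.0, 20 min at room temperature, stopped at pH 10; fluorescence 365/440 nm, compounds 0.7 nM–77 uM, AC50 from Hill fits.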

Molecules are shown by their SMILES. Several values for one entry are separate records, joined by “and”; a condition that tells them apart may be missing. Equal values may be shown once. Records with an inconclusive call do not appear. Activity calls are given as the source filed them. Unless noted, the call rests on the fitted dose curve; in most records, active means well fitted curve in the direction sought with a large enough effect; inconclusive means small, poorly fitted or top-dose-only effect, or another doubt; inactive means no such curve, though single readings can be large; an effect the other way counts as inactive or inconclusive.

Sequence of Glucocorticoid receptor (Homo sapiens) (P04150 whole entry, looked up, the tested form may be a part): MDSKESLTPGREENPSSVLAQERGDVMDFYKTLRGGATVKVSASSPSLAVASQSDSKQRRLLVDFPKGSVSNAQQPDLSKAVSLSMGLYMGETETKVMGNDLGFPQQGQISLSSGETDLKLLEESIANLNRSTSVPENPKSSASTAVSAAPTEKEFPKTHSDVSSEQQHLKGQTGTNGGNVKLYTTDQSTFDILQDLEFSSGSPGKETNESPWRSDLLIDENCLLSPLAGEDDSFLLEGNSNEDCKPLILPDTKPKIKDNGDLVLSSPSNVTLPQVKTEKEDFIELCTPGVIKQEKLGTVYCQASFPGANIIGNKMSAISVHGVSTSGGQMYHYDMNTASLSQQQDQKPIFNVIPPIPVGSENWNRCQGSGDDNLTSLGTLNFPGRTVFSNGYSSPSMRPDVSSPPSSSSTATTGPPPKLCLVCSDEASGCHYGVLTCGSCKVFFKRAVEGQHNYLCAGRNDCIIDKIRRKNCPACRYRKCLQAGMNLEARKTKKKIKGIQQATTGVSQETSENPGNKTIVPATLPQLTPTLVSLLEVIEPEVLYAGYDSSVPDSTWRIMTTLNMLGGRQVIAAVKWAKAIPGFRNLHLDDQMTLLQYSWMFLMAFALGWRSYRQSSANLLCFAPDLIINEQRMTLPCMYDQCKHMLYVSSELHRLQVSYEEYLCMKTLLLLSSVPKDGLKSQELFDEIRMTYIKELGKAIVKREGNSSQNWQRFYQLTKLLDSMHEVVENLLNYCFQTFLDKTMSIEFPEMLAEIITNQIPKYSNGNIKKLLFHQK
Sequence of 3',5'-cyclic-AMP phosphodiesterase 4B (Homo sapiens) (Q07343 whole entry, looked up): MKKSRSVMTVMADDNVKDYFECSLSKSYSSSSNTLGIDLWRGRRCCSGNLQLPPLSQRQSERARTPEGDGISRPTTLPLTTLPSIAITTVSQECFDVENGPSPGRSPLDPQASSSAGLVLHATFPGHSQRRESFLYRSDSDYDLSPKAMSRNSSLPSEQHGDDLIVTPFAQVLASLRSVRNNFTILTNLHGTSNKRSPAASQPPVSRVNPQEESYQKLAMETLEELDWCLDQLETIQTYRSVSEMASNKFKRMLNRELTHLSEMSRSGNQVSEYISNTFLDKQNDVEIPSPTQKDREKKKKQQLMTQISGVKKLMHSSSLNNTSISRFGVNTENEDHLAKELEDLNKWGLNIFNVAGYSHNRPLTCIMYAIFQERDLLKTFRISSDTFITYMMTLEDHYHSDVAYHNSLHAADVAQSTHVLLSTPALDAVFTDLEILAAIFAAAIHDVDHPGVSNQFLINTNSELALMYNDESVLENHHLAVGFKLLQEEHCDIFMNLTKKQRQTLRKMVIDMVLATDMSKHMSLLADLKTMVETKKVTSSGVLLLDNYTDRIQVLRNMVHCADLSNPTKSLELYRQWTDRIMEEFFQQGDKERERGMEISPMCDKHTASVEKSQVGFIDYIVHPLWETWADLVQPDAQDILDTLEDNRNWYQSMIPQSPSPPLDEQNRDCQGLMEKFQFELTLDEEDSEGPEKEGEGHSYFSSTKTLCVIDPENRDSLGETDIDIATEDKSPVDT
Sequence of Cytochrome P450 1A2 (Homo sapiens) (P05177 whole entry, looked up): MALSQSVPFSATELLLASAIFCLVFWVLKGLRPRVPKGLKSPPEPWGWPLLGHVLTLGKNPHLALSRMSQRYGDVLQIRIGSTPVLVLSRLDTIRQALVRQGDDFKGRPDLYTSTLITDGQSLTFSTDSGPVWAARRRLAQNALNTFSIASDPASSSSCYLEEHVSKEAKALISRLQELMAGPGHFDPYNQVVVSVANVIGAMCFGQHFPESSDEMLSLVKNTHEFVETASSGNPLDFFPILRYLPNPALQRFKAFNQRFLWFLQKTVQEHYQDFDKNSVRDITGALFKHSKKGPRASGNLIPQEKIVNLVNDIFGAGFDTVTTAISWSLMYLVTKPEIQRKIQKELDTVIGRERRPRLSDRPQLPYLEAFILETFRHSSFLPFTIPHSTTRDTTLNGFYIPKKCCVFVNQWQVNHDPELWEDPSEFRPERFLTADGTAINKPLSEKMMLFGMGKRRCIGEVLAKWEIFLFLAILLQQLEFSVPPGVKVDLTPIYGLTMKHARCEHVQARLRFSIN
Sequence of DNA dC->dU-editing enzyme APOBEC-3G (Homo sapiens) (Q9HC16 whole entry, looked up): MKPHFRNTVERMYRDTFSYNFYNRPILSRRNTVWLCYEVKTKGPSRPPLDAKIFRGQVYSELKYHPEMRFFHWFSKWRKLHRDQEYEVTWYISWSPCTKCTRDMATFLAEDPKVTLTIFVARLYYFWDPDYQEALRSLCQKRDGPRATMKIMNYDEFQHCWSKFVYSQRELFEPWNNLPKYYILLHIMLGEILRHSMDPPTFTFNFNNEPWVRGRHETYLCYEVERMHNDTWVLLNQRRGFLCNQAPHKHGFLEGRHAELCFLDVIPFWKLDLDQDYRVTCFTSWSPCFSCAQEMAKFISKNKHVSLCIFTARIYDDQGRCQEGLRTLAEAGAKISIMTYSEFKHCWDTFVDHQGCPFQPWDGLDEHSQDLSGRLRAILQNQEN
Sequence of Pyruvate kinase PKM (Homo sapiens) (P14618 whole entry, looked up): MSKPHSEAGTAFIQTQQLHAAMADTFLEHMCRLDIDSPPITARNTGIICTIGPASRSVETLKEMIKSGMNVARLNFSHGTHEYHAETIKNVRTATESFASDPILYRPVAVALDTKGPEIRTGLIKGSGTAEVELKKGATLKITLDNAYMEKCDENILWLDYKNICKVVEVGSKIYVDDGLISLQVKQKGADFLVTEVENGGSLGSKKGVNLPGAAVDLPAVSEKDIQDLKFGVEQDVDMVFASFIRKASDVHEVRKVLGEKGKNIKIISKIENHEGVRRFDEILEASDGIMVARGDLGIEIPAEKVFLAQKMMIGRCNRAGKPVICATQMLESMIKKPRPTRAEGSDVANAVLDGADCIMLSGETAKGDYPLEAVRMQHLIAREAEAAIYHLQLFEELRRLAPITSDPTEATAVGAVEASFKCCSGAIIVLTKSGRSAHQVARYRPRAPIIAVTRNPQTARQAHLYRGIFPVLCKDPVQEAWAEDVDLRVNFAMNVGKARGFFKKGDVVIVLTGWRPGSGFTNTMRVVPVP
Sequence of Guanine nucleotide-binding protein G(i) subunit alpha-1 (Homo sapiens) (P63096 whole entry, looked up): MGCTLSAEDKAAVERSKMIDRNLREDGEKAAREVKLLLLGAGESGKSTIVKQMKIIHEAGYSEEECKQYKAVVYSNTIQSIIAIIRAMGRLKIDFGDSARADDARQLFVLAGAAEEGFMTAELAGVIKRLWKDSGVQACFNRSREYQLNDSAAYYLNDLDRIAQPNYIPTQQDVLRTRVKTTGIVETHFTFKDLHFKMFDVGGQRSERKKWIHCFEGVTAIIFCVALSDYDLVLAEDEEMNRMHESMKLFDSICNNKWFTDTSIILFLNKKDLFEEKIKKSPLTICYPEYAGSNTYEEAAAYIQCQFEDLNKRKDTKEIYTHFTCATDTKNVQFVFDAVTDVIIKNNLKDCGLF
Sequence of Alpha-galactosidase (Coffea arabica) (Q42656 whole entry, looked up): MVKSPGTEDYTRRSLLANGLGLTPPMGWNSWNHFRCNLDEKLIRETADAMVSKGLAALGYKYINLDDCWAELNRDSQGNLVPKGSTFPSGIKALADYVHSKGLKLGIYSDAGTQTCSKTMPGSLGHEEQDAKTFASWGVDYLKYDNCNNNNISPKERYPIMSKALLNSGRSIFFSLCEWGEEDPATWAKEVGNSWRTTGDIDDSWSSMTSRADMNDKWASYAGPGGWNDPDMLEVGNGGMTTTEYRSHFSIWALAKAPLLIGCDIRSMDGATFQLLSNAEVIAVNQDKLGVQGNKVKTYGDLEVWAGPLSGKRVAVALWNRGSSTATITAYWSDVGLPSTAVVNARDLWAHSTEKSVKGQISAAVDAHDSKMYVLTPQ
Sequence of Alpha-galactosidase A (Homo sapiens) (P06280 whole entry, looked up): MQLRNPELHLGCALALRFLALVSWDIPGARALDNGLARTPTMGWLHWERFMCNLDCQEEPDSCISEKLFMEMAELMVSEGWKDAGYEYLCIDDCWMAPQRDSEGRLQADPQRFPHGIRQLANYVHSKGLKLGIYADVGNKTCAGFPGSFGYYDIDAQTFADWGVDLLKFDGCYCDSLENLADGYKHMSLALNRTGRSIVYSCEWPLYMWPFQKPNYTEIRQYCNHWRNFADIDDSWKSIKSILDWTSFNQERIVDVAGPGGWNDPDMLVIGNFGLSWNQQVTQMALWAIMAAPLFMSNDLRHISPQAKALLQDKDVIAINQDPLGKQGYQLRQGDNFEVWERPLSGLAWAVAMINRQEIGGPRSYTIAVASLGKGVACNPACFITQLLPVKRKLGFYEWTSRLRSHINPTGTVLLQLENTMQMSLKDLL
Sequence of Pyruvate kinase (Leishmania mexicana) (Q27686 2-499 E452W): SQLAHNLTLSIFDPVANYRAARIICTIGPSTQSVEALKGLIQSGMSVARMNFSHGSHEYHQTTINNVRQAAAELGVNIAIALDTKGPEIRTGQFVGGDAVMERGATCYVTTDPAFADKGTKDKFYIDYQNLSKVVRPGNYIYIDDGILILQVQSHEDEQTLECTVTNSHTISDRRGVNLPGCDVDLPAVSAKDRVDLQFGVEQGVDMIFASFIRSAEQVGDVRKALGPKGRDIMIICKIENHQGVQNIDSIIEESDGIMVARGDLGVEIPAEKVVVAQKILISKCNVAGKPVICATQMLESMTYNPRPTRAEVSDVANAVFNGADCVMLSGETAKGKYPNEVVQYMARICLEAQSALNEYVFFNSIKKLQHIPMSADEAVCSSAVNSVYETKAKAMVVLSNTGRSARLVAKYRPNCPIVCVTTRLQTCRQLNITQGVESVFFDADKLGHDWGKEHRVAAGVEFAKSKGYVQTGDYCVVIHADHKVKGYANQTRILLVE

For the compound `C[C@](N)(CCP(=O)(O)O)C(=O)O`, the Potency in assay [1] and in [2] was > 46 µM (inactive) throughout. Further, the call in assay [3] was inactive. The activity change, negative = inhibition in assay [4] (at 57.5 µM (top of the series)) is 6.09% (inactive). Also, the max response in assay [4] (measured here: cell count channel max response) was -23.4%; in assay [4] (measured here: lipid channel max response), -20.7%. The Potency result in assay [5], in assay [6], in assay [7] and in assay [8] was “inactive” throughout.
Regarding `O=C1C2CCN(CC2)C1(CO)CO`, the Potency result in assay [9], in [12], in [6], in [7] and in assay [8] was “inactive” each time. Besides, the activity change, negative = inhibition in assay [10] (at 7.69 µM (top of the series)) was -7.28% (inactive). Further, the activity, negative = inhibition in [11] was 4.51% [at 7.69 µM] (inactive). Also, the Potency in assay [1] is > 46 µM (inactive); in assay [2] it was > 46 µM (inactive) and > 9.22 µM (inactive). In [3], the compound was classed as inactive.
For the compound `CCCC(=O)OCC[N+](C)(C)C`, the activity change, negative = inhibition in assay [10] (at 17.2 µM (top of the series)) was 5.08% (inactive). Also, the result in assay [11] was inactive. Besides, in assay [1], the Potency is > 20.6 µM (inactive). In addition, the Potency result in [7] and in assay [8] was “inactive” throughout.
Regarding `C/C(O)=C(/C#N)C(=O)Nc1cc(Br)ccc1Br`, in [10] (at 38 µM (top of the series)), the activity change, negative = inhibition was 6.53% (inactive). Besides, the outcome in [11], in [13], in assay [14], in assay [15], in assay [16] and in assay [17] was inactive. Moreover, in assay [18], the compound was classed as inactive. Also, the Potency in [1] was > 46 µM (inactive). The Potency result in [12], in [7] and in assay [8] was “inactive” in each case.

For the origin of these results see PubChem BioAssay (NCATS).
